Screens as filed in PubChem BioAssay.
NIH3T3 tox: NIH 3T3 cell cytotoxicity | NIH 3T3 viability, CellTiter-Glo ATP luminescence, 48-72 h | Potency, µM (highest dose often 96.7 µM), for the others: top-dose activity change, negative = cytotoxicity, actives largely listed as inhibitors | actives 4.3% (n = 94,000) | AID 1345082; also: nearly all actives have a fitted effect of over 55% in size
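Viability of NIH 3T3 cells after 48 or 72 hr compound treatment at 37 °C was assessed by CellTiter-Glo, with luminescence imaged following a 10 min room-temperature step.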
GPT2 inh: blocks human glutamate pyruvate transaminase 2. Recombinant GPT2, coupled pyruvate oxidase/HRP Amplex Red fluorescence. Potency, µM (doses to about 57.7 µM), for the others: at the top dose activity change, negative = inhibition, actives largely listed as inhibitors. actives 0.25% (n = 100,000). AID 1671188; also: nearly all actives have a fitted effect of over 60% in size
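Fluorescence read-out: pyruvate from GPT2 turnover coupled to pyruvate oxidase, HRP and Amplex Red (0.2mM ThPP, 0.2U/mL PO and HRP, 50uM Amplex final). Substrates 250uM a-KG, 2mM L-alanine; enzyme 10ng/uL; 30 min RT.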
NPR1 antag: antagonists of human natriuretic peptide receptor Npr1. HEK293 hNpr1 GloSensor cGMP, ANP-stimulated luminescence. Potency, µM (top dose mostly 46.3 µM), inactives show at the top dose activity change, negative = inhibition, hits mostly inhibitors. actives 1.6% (n = 76,000); calls by dose curve; also: nearly all actives have a fitted effect of over 60% in size
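Compound pre-incubated 30 min at room temperature on GloSensor-loaded HEK293 cells stably carrying hNpr1 and the pGS-40F cGMP biosensor. Stimulation uses hNppA at 0.1 nM final; luminescence is taken at baseline and 20 min post-agonist.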
Luciferase inh: Photinus pyralis luciferase inhibition; purified P. pyralis luciferase, luminescence, biochemical; actives 2.5% (n = 76,000); Potency, µM (titrated, usually from 115 µM), usual class: inhibitors; also: nearly all actives have a fitted effect of over 65% in size
Target sequence (P08659 whole entry, looked up): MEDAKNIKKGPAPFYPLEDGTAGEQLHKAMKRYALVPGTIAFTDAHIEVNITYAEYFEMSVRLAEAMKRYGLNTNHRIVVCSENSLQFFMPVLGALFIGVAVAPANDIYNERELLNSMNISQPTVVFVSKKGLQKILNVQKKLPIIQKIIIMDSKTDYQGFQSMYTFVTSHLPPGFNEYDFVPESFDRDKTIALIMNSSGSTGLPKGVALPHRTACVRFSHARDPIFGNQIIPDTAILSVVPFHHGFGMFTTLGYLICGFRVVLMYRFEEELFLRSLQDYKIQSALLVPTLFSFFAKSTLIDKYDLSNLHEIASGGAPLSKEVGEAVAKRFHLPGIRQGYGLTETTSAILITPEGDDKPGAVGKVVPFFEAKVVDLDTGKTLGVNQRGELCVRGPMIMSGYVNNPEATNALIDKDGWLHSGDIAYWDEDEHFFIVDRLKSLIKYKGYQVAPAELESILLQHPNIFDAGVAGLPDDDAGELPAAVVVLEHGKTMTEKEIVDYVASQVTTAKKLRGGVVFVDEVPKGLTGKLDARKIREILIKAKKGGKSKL
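FLuc 10nM, D-luciferin 10uM, ATP 10uM, Mg acetate 10mM, Tris acetate pH 7.5, Tween/BSA; cpd qHTS; enzyme added last; CCD luminescence.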
HEK293 tox: cytotoxic compounds in HEK 293 cells. Potency, µM (highest dose often 115 µM), inactives show at the top dose activity change, negative = cytotoxicity, usual class: inhibitors. actives 6.6% (n = 94,000). AID 1345083. HEK 293 viability, ATP luminescence (CellTiter-Glo), 48-72 h; also: nearly all actives have a fitted effect of over 60% in size
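CellTiter-Glo luminescence (cellular ATP) was read after 48 or 72 hr of compound exposure at 37 degree Celsius. Cells were HEK 293 plated at 250 cells/well.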
Starred values were filed as active, the others as inactive; i = inactive; ? = inconclusive; . = not tested or not shown; ! = repeats disagree; [ ] = another dose, or the depositor's remark. In the library only some 10% were active in any assay of this set; here they are far more common. Unless noted, calls follow the shape of the dose curve; as a rule, active = well fitted curve in the direction sought with a large enough effect; inconclusive = small, poorly fitted or top-dose-only effect, or another doubt; inactive = no such curve, though single readings can be large; an effect the other way counts as inactive or inconclusive. % is scaled to controls: 0 for no effect and ±100 for the full control effect; potency is read from the fitted curve at half-maximal effect.

SMILES	NIH3T3 tox	GPT2 inh	NPR1 antag	Luciferase inh	HEK293 tox
O=C(Nc1ccc2c(N3CCOCC3)ncnc2c1)c1ccccc1C(F)(F)F	28µM*	i	5%	i	?
CCOc1ccccc1NC(=O)N1CCCC(c2noc(COc3ccccc3)n2)C1 (centres undefined)	?	i	-14%	i	?
Cc1cc(C)c(CNC(=O)c2nc(-c3cccc(O)c3)cc3c2ccn3C)c(=O)[nH]1	25µM*	-7%[88.5 µM]	-3%[70.6 µM]	i	?
CS(=O)(=O)c1ccc(Oc2cc(F)cc(C#N)c2)c2c1[C@H](O)C(F)(F)C2	.	1%	.	.	.
O=C(NCc1ccccc1F)c1cn2cc(-c3ccc(F)cc3)sc2n1	-17%[138 µM]	1%[88.5 µM]	.	.	-9%[172 µM]
COc1ccc(C(=O)NC2CCN(c3cc(-c4cccs4)[nH]n3)CC2)cc1OC	?	-2%	-15%	i	?
COc1ccc(-c2ccc(C(=O)N[C@@H]3COCC[C@H]3OC)o2)cc1	-29%	i	-2%	35µM*	-20%
Cc1ccccc1N(C)C1CN(Cc2ccc(C(F)(F)F)cc2)C1	?	3%	.	.	100µM*
COCc1nc2nc(-c3ccccc3)c(-c3ccc([S+](C)(=O)[O-])cc3)cc2n1C	89µM*	-2%[88.5 µM]	.	i	i
COc1ccc(CNC(=O)C[C@@H]2C[C@@H](C(C)C)[C@H](CNC(C)=O)C=C2C)cc1	100µM*	0%[88.5 µM]	-4%[70.6 µM]	i	?
CN1C(=O)CCCCC1C(=O)N1CCOCC1 (centres undefined)	i	3%	-1%	i	18%
NC(=O)c1cccc(CN2CCC3(CC2)Cc2ccccc2N(C(=O)c2ccc(Cl)cc2)C3)c1	?	-6%	.	.	40µM*
Cc1cc(C)c(CNC(=O)c2nc(-c3ccccc3)cc3c2ccn3C(C)C)c(=O)[nH]1	?	i	-11%[70.6 µM]	i	?
Cc1ccc(C2Cn3cnc(C(=O)N4CCC(C(=O)NCc5ccccc5)CC4)c3CO2)cc1 (centres undefined)	-13%	i	-11%	40µM*	?
CC(C)C[C@@H]1N[C@H](C(=O)NCCOc2ccccc2)Cc2c[nH]c3cccc1c23	28µM*	-18%[88.5 µM]	-29%[70.6 µM]	i	?
O=C(COc1ccccc1)N1CCC(Oc2cnc3c(ccn3-c3cncnc3)c2)CC1	-67%[138 µM]	-7%[88.5 µM]	-30%[70.6 µM]	i	89µM*
Cc1ccc(CN2CCCCCCNC(=O)CC2c2ccccc2)o1 (centres undefined)	?	3%	-1%	i	?
Cc1ccc(-c2nc(C(=O)NCc3cccc(C)c3)no2)cc1	?	3%	-3%	?	79µM*
Cc1ccc(-n2[nH]c(C)c(N=Nc3cccc(-c4cccc(C(=O)O)c4)c3O)c2=O)cc1C	.	1.9µM*	.	.	.
Cc1ccc(C(=O)N(C)C2CCCc3ccccc32)cc1 (centres undefined)	?	i	-7%[70.6 µM]	35µM*	79µM*
CCN1C(=O)Cc2cc(C(=O)NCc3c(C)cc(C)cc3C)ccc21	?	-14%	-14%	i	40µM*
CCc1cccc2c(C(CC(=O)NCc3ccc4c(c3)OCO4)c3ccc(OC)c(OC)c3)c[nH]c12 (centres undefined)	?	-3%	-21%	i	35µM*
COc1ccc(-c2cc(C[C@H]3CNCC[C@H]3CC(=O)Nc3ccccc3)no2)cc1	40µM*	4%[88.5 µM]	-21%[70.6 µM]	i	45µM*
CC1=NOC(C(=O)N2CCOc3c(O)cc(-c4nc(C)cnc4C)cc3C2)C1 (centres undefined)	-7%	1%	8%	i	-2%
Cn1cnc(S(=O)(=O)N2CCC3(CC2)CC(CC(=O)NC2CC2)CCO3)c1 (centres undefined)	i	i	2%	i	3%
SMILES	NIH3T3 tox	GPT2 inh	NPR1 antag	Luciferase inh	HEK293 tox
Cc1ccc(-n2cc(CN3CCCCC3C(N)=O)c(-c3cccc(C)c3)n2)cc1 (centres undefined)	79µM*	i	5%	?	50µM*
CC(C)(C)c1ccc(-c2cc(C[C@H]3CNCC[C@H]3CC(=O)NCc3cccs3)no2)cc1	?	?	-8%	i	18µM*
COCCOCC(=O)N1CCN(C(=O)N2CC3CC(C2)[C@H]2CCCC(=O)N2C3)CC1 (some centres undefined)	-4%	i	1%	i	-22%
CN(c1ccccc1)c1ccc2nnc(-c3ccc(F)cn3)n2n1	?	-6%[88.5 µM]	-8%[70.6 µM]	i	?
COCCN1CCC2(C1)CN(C)c1ccc(C(=O)NCCOc3ccccc3)cc12 (centres undefined)	?	0%[88.5 µM]	-6%[70.6 µM]	i	?
COc1ccc(NC(=O)C2(C)CN(C)Cc3ccc(NCc4ccccc4)nc32)cn1 (centres undefined)	79µM*	-1%[88.5 µM]	-17%[70.6 µM]	i	79µM*
C[C@@]12C[C@]3(O)O[C@H](O1)[C@]1(COC(=O)c4ccccc4)[C@H]3C[C@@]12O[C@@H]1O[C@H](COC(=O)c2ccccc2)[C@@H](O)[C@H](O)[C@H]1O	.	3%[27.3 µM]	.	.	.
N[C@@H]1CC[C@H](C(=O)N2CCC(Oc3cccc(C(F)(F)F)c3)CC2)C1	?	-1%	3%	i	45µM*
CC(C)NC(=O)N[C@H]1C[C@@H](Cc2cc(CN(C)c3ccccc3)on2)C1(C)C	?	-4%[88.5 µM]	-24%[70.6 µM]	i	?
Cc1ccccc1N1Cc2c(NCCCc3ccccc3)ncnc2N(C)CC1=O	45µM*	?	-2%	i	?
CN1[C@@H](CCC(=O)N2CCC(O)CC2)CNC(=O)[C@@H]2[C@H]1CCN2Cc1ncc[nH]1	3%[174 µM]	i	7%[70.6 µM]	i	i
C=CCOc1c(OC)ccc2c1CN(CC)C(=O)CCN2CC(O)COc1ccc(OC)cc1 (centres undefined)	?	.	.	.	40µM*
Cc1ccc(NC(=O)C2CCCCC(=O)N2)cc1F (centres undefined)	i	-4%	4%	i	15%
Cc1ncsc1C(=O)N1CC(COc2ccccc2)C2(C1)CN(c1ccccc1)C2 (centres undefined)	?	-4%[88.5 µM]	1%[70.6 µM]	i	100µM*
Cc1ccc(NC(=O)Nc2ccc(C)n(CC(=O)Nc3ccc4c(c3)OCO4)c2=O)cc1	-29%	i	-17%	?	-29%
O=C1[C@@H]2C[C@@H](CN2Cc2ccc(F)c(F)c2)Oc2ccccc2N1Cc1ccccn1	?	?	-10%[70.6 µM]	i	?
CCCNC(=O)N(C1CCOCC1)C1CCN(C(=O)c2cccs2)CC1	-4%	i	3%	i	3%
Cc1cn2nc(C(=O)NCc3ccc(C(C)C)cc3)cc2c(=O)[nH]1	-30%	1%	11%	14µM*	?
